Data reported in PubChem BioAssay AID720540 (National Center for Advancing Translational Sciences (NCATS), 2013).
Screen size: about 1,300 compounds; about 460 (35%) were called active. Another 39% or so got no clear call; they are omitted. Calls come from the whole dose curve; as a rule, active = well fitted inhibition curve with a large enough effect; inconclusive = small, poorly fitted or top-dose-only effect; inactive = flat fitted curve, though single readings scatter. Some of the results follow. Where a structure was tested more than once in an assay, its records may differ in their call.
Note: nearly all actives have a fitted effect of over 65% in size.
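Throughout, for activity change, negative = inhibition: 0% = DMSO wells and -100% = EGTA control giving full inhibition.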

What follows are compounds tested against Protein phosphatase EYA2 (Homo sapiens) (UniProt O00167) (assay: qHTS for Inhibitors of the Phosphatase Activity of Eya2: Confirmatory Assay for Cherry-picked Compounds). Conditions: purified EYA2 phosphatase activity, qHTS confirmation; series mostly up to 46.1 µM; activity change, negative = inhibition: at the top concentration.
Chain of Protein phosphatase EYA2 (Homo sapiens) (O00167 whole entry, looked up, the tested form may be a part): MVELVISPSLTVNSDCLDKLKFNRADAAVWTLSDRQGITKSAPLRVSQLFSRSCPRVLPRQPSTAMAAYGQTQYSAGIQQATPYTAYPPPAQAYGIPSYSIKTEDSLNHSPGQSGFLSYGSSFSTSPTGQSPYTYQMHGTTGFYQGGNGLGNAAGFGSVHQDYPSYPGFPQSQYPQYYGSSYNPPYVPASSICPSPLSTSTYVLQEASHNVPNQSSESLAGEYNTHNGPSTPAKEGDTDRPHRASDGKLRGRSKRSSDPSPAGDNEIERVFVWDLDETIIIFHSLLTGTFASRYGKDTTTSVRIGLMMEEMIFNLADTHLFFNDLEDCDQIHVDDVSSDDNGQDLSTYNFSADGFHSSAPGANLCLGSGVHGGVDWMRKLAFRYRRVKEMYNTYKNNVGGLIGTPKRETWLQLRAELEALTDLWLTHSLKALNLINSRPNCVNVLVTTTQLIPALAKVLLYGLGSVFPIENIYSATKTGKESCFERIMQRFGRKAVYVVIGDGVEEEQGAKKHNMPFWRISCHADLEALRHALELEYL
Text: The Eya protein family is an essential co-activator of the Six1 transcription factor. Six1 is a developmental gene that is abnormally re-expressed in a large percentage of breast cancers. This over-expression plays a causal role in the initiation and metastatic development of breast cancers. The Eya family of protein is also found to contain a unique HAD phosphatase domain with protein tyrosine phosphatase activity which can potentially play a role in Six1-mediated breast tumorigenesis. Recently, Eya2 is found to dephosphorylate the histone variant H2AX and direct cells towards DNA repair instead of apoptosis in the event of DNA damage.
A 1536 well format, fluorescence based qHTS assay was developed and used to target the phosphatase activity of Eya2 (AID 488837). Inhibitors found against Eya2 could serve as potential therapeutic tools to inhibit Six1-mediated breast tumorigenesis and to increase the efficiency of radiation and certain chemo therapy. This assay assessed the activity of the primary screen cherry-picked compounds against Eya2. Inhibition is the desired outcome for this assay.
NIH Chemical Genomics Center [NCGC]
NIH Molecular Libraries Probe Centers Network [MLPCN]
Assay Submitter (PI): Rui Zhao, University of Colorado Denver
Eya2 enzyme and 3-O-methyl-fluorescein phosphate (OMFP) substrate working solutions were reconstituted in the buffer reagent consist of 50 mM HEPES pH 7.5, 50 mM NaCl, […], 0.05% BSA and 1 mM DTT. One and a half microliter of 0.2 uM Eya2 working solution was dispensed in a 1536 well Greiner plate (black, medium bind). Twenty-three nanoliter of test compounds and control compound EGTA was transferred to the assay plate using the Kalypsys robotic system equipped with a 1536 pin head. The plate was incubated at room temperature for 10 minutes. One and a half microliter of the 50 uM the OMFP substrate was then dispensed to the assay plate and incubated at room temperature for additional 10 min. The fluorescence signal was read using the PerkinElmer ViewLux plate reader using a 485 nm excitation and 525 nm emission filters. The data was normalized to the positive control for maximum inhibition and DMSO treated wells as negative control.
In the case of `O=[N+]([O-])c1cc(C(F)(F)F)c(Cl)c([N+](=O)[O-])c1Nc1ncc(C(F)(F)F)cc1Cl`, the Potency is reported as 21.3 µM (active).
For `COC(=O)C1=C(c2cccc(OCc3ccccc3)c2)C[C@@H]2CC[C@H]1N2C(=O)NCCCc1ccccc1`, the “activity change, negative = inhibition” value was -16.1% (inactive).
For `COC1C(O)C(C)OC(OC2C(Oc3cccc4c(O)c5c(=O)oc6ccc(C)c7c(=O)oc(c34)c5c67)OC(C)C(O)C2O)C1O` (stereo not given), the “activity change, negative = inhibition” value was -10.3% (inactive).
In the case of `Cc1nc2ccccc2c(=O)n1-c1ccc(Cl)cc1[N+](=O)[O-]`, the “activity change, negative = inhibition” value is reported as -9.84% (inactive).
In the case of `COc1ccccc1N1CCN(CCc2c[nH]c3cc4c(cc23)OCO4)CC1`, the Potency is reported as 19 µM (active).
With `O=C1NC(=S)N(c2ccccc2)C(=O)/C1=C/c1ccco1` the Potency was 6.75 µM (active).
For `CCOC(=O)CCCc1cc[c]([Sb](=[O])([OH])[OH])cc1`, the Potency was 2.13 µM (active).
With `O=C(Cc1ccccc1)c1ccccn1` the Potency was 10.7 µM (active).
In the case of `NC(Cc1cc(O)c(O)cc1O)C(=O)O` (stereo not given), the Potency is reported as 2.39 µM (active).
With `CN(C)S(=O)(=O)c1ccc(C(=O)NNc2nc(-c3ccccc3)c3cc(Br)ccc3n2)cc1` the Potency was 8.49 µM (active).
For `C=C1C(=O)O[C@@H]2C[C@@H](C)[C@@H]3C=CC(=O)[C@@]3(C)[C@@H](OC(=O)CC(=O)O[C@H]3[C@@H]4C(=C)C(=O)O[C@@H]4C[C@@H](C)[C@@H]4C=CC(=O)[C@]43C)[C@H]12`, the Potency was 10.7 µM (active).
For `CNc1ccc2nc3ccccc3[n+](C)c2c1`, the Potency was 16.9 µM (active).
With `CC(N)[C@H](O)c1ccc(O)c(O)c1` (stereo not given in full) the “activity change, negative = inhibition” value was -20.7% (inactive).
In the case of `COC(=O)C1=C(c2ccc(F)cc2OCc2ccccc2)C[C@@H]2CC[C@H]1N2C(=O)NCc1ccc(N(C)C)cc1`, the Potency is reported as 8.49 µM (active).
In the case of `CN(C)c1ccc(N=Nc2ccccc2)cc1`, the Potency is reported as 5.36 µM (active).
`N[C@@H](Cc1cc(I)c(O)c(I)c1)C(=O)O` was tested, and the Potency was 9.53 µM (active).
For `CCOC(=O)c1cc2c(cn1)[C@@H](CCO)NC2`, the “activity change, negative = inhibition” value was -11.5% (inactive).
For `COc1ccc(-c2cc(=NCCC(=O)O)c3cc(C)ccc3o2)cc1`, the Potency was 16.9 µM (active).
In the case of `CN(C)c1ccc(C=C2C=CC=C2)cc1`, the Potency is reported as 19 µM (active) and inactive.
`Cc1c(N=Nc2c(O)[nH]c(=O)[nH]c2=O)c(=O)n(-c2ccccc2)n1C` was tested, and the Potency was 2.13 µM (active).
For `C[C@H]1CCC[C@H](O)CCCCCc2cc(O)cc(O)c2C(=O)O1`, the “activity change, negative = inhibition” value was -21.4% (inactive).
In the case of `O=C1NC(=O)N(c2ccc(Cl)cc2)C(=O)/C1=C\c1ccc(Sc2nc3ccccc3[nH]2)o1`, the Potency is reported as 13.5 µM (active).
For `O=C(O)CCCOc1ccc(Cl)cc1Cl`, the “activity change, negative = inhibition” value was -4.59% (inactive).
In the case of `Cc1ccc(N2C(=O)NC(=O)/C(=C/c3ccc(OC(=O)c4cccs4)cc3)C2=O)cc1`, the Potency is reported as 12 µM (active).
`O=C(O)c1cc[c]([Sb](=[O])([OH])[OH])cc1[N+](=O)[O-]` was tested, and the Potency was 2.69 µM (active).
